# Reference: the supplement of paper PMC11732987, “Enantioselective OTUD7B fragment discovery through chemoproteomics screening and high-throughput optimisation” (Communications Chemistry, 2025)
# A number with no mark means an inactive call.
# Legend:
# Assay in all cases: log2 ratio of Biotin-Ahx-Ub-VS probe labelling (fragment/DMSO); higher = less target engagement (more negative = stronger competition), active = hit call of the paper (q ≤ 0.05, log2 ratio ≤ -1)
# Settings in all cases: compound concentration: 200 uM; treatment time: 3 h
# OTUD6B = biological target: T1, OTUD6B (UniProt Q8N6M0)
# T1 sequence (whole entry): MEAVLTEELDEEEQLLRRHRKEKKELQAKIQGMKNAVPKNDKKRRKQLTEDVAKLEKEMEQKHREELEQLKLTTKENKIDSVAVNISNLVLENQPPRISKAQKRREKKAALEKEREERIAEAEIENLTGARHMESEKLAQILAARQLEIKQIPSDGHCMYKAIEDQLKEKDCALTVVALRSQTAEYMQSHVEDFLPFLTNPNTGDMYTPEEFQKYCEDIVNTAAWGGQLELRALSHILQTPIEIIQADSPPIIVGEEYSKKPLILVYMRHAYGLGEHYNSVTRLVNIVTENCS
# Outline: (§1)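 HEK293T lysate, 495 µg per sample in Tris/CHAPS/IGEPAL buffer with protease inhibitors, was treated in triplicate with fragment at 200 µM or vehicle for 3 h and then with Biotin-Ahx-Ub-VS at 0.5 µM final for 1 h. Labelled DUBs were NeutrAvidin-enriched, digested with LysC and trypsin, and run by diaPASEF LC-MS/MS. Spectronaut label-free quantities were global-median-normalised, and values are average log2 fragment/vehicle ratios by unpaired t-test on proteins with ≥2 unique peptides.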
# OTUD7B = biological target: T2, OTUD7B (UniProt Q6GQQ9)
# T2 sequence (whole entry): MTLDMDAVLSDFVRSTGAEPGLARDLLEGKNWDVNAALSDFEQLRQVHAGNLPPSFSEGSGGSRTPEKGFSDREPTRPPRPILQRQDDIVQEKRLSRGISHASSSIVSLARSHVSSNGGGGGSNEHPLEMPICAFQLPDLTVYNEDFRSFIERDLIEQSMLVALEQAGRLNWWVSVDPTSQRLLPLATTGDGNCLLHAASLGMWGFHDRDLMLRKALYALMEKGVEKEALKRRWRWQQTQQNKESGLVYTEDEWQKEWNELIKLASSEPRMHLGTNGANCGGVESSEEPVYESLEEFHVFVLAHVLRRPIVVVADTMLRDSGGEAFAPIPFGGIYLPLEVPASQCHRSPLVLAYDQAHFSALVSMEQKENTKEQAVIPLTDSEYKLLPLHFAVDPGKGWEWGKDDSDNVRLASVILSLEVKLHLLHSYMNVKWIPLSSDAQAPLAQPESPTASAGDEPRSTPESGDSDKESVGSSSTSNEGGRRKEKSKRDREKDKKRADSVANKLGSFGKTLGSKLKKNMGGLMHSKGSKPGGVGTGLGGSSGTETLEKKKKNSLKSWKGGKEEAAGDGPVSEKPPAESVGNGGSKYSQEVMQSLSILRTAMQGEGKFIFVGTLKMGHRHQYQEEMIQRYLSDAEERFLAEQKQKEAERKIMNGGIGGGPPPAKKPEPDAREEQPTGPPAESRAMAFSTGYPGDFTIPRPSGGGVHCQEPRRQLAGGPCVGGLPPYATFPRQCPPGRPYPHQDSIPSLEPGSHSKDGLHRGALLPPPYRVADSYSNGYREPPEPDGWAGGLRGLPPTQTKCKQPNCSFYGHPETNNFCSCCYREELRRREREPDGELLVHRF
# Outline: as §1
# PRPF8 = PRPF8 (UniProt Q6P2Q9)
# Outline: as §1
# PSMD7 = biological target: T3, PSMD7 (UniProt P51665)
# T3 sequence (whole entry): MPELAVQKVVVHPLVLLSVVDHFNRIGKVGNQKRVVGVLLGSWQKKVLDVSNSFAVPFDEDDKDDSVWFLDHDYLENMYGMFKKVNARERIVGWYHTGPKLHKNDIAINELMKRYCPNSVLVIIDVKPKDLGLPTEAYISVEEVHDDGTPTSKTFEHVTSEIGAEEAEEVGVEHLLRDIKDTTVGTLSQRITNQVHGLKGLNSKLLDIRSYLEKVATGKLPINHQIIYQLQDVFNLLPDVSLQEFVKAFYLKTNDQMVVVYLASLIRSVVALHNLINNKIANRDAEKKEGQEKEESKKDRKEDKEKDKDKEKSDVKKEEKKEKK
# Outline: as §1
# UCHL1 = UCHL1 (UniProt P09936)
# Chain of UCHL1 (P09936 whole entry, looked up): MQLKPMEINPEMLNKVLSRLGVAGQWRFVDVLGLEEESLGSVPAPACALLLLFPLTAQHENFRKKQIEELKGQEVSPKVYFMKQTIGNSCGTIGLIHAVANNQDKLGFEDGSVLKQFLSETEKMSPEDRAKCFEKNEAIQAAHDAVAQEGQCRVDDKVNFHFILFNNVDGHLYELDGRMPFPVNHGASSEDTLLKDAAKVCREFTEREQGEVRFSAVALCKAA
# Outline: as §1
# UCHL3 = biological target: T4, UCHL3 (UniProt P15374)
# T4 sequence (whole entry): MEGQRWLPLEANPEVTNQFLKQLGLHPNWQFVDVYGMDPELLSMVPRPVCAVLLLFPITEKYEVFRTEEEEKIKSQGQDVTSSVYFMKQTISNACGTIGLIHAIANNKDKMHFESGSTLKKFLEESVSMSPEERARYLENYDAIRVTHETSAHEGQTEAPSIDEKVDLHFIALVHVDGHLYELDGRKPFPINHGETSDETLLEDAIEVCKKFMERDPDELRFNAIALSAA
# Outline: as §1
# UCHL5 = biological target: T5, UCHL5 (UniProt Q9Y5K5)
# T5 sequence (whole entry): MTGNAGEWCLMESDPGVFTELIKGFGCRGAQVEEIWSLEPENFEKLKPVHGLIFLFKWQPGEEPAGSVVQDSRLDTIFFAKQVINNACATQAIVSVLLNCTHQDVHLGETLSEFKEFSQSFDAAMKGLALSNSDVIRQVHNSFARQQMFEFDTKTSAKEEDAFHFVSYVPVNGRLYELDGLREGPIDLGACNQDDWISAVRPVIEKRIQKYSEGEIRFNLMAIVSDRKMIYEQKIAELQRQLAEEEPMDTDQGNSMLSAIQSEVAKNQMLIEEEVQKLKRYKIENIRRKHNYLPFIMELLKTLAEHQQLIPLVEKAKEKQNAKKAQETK
# Outline: as §1
# USP10 = USP10 (UniProt Q14694)
# Chain of USP10 (Q14694 whole entry): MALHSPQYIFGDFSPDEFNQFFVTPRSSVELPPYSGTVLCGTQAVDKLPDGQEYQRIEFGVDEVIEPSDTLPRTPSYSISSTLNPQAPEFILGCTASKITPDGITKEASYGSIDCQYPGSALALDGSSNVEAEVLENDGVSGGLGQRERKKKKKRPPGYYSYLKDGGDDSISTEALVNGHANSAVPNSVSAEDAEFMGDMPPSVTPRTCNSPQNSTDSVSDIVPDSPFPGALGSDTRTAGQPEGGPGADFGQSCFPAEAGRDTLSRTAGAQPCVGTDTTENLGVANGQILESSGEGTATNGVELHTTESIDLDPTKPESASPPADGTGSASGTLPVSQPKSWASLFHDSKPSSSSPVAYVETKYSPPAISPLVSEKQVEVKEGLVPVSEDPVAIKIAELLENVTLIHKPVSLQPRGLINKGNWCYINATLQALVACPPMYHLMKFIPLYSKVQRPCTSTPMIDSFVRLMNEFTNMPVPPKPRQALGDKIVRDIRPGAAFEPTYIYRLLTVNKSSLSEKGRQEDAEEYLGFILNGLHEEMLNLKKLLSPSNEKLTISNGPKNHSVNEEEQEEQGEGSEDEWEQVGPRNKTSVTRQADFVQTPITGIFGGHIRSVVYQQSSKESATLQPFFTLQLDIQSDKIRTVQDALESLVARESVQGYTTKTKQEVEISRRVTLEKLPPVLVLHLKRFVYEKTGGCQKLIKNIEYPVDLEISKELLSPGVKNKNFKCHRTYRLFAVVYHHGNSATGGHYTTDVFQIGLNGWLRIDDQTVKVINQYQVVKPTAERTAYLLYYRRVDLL
# Outline: as §1
# USP15 = biological target: T6, USP15 (UniProt Q9Y4E8)
# T6 sequence (whole entry): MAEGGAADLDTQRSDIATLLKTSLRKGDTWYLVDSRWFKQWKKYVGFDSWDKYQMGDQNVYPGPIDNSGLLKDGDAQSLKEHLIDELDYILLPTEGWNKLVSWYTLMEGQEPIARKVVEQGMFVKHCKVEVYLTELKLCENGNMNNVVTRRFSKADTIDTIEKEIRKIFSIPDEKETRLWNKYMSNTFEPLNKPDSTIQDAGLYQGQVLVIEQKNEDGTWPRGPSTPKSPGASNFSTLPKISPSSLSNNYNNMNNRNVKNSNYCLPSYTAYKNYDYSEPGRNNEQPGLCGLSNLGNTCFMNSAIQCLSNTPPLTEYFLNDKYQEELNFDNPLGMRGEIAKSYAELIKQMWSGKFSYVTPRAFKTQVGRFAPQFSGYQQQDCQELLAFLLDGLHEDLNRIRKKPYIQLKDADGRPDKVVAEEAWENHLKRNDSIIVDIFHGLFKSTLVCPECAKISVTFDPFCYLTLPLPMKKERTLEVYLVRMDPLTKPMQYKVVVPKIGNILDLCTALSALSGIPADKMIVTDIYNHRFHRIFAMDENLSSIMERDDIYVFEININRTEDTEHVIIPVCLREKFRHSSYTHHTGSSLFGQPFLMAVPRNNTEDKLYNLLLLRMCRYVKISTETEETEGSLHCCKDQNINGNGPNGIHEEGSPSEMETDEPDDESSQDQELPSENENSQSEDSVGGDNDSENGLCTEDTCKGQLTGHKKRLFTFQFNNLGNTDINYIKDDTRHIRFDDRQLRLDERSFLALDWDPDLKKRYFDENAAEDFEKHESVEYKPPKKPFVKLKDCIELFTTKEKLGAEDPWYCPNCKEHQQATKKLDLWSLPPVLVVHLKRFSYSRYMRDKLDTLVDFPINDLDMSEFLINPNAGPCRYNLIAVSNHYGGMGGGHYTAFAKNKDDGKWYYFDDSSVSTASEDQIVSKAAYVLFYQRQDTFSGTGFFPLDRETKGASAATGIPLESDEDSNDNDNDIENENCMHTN
# Outline: as §1
# USP16 = USP16 (UniProt Q9Y5T5)
# Chain of USP16 (Q9Y5T5 whole entry, looked up): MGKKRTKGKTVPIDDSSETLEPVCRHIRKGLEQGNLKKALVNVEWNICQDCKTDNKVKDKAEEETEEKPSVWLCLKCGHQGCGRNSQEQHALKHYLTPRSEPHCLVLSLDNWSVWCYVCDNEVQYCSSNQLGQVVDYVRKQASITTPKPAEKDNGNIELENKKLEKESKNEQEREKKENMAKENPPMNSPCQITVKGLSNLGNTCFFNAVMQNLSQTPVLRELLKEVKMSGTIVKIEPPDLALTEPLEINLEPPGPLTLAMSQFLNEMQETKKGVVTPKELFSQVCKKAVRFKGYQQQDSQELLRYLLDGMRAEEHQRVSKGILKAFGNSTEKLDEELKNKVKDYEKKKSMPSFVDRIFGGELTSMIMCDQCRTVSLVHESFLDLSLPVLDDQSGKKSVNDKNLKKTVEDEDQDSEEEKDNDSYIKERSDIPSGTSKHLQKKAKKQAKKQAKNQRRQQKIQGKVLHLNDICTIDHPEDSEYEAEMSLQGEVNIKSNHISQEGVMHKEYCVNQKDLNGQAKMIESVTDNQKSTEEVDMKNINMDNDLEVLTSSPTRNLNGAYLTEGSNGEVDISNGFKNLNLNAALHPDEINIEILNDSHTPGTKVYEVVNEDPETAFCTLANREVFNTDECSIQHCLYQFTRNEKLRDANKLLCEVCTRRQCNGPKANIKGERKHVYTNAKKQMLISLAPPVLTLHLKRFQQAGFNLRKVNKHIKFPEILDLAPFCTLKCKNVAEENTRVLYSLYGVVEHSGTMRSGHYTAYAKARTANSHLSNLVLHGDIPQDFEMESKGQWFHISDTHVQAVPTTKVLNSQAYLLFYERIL
# Outline: as §1
Structure (SMILES),log2 ratio of Biotin-Ahx-Ub-VS probe labelling (OTUD6B),log2 ratio of Biotin-Ahx-Ub-VS probe labelling (OTUD7B),log2 ratio of Biotin-Ahx-Ub-VS probe labelling (PRPF8),log2 ratio of Biotin-Ahx-Ub-VS probe labelling (PSMD7),log2 ratio of Biotin-Ahx-Ub-VS probe labelling (UCHL1),log2 ratio of Biotin-Ahx-Ub-VS probe labelling (UCHL3),log2 ratio of Biotin-Ahx-Ub-VS probe labelling (UCHL5),log2 ratio of Biotin-Ahx-Ub-VS probe labelling (USP10),log2 ratio of Biotin-Ahx-Ub-VS probe labelling (USP15),log2 ratio of Biotin-Ahx-Ub-VS probe labelling (USP16)
O=C(CCl)N(Cc1ccsc1)C1CC1,0.0351,-0.317,-0.0299,-0.114,-0.773,0.415,-0.238,-0.125,0.02,0.463
Cc1ccc(C)c(NC(=O)CCl)c1,-0.56,-0.844,-0.000105,-0.209,-1.17 (active),-0.416,-0.568,-0.39,-0.203,-0.0434
O=C(CCl)N1CCCC2CCCCC21 (stereo not given),0.111,-0.246,0.0617,-0.09,-1.06 (active),0.0783,-0.193,-0.167,-0.1,-0.257
O=C(CCl)N1CCN2C(=O)CCC2C1 (stereo not given),-0.158,-0.49,-0.164,-0.288,-1.64 (active),0.118,-0.0709,-0.195,-0.15,0.00152
Cn1cc(CN(Cc2ccc(Cl)cc2)C(=O)CCl)cn1,-0.0472,-0.238,0.208,0.0391,-0.602,0.113,-0.221,-0.0261,-0.272,-1.17 (active)
Cl.Cn1ncc2c1CC(NC(=O)CCl)CC2 (stereo not given),0.0134,-0.999,0.142,-0.2,-1.84 (active),0.377,-0.0217,-0.106,-0.0211,-0.62
O=C(CCl)N1CCc2[nH]c3ccccc3c2C1,-0.206,-1.05 (active),-0.175,-0.319,-1.24 (active),-0.675,-0.893,-0.119,-1.46 (active),0.191
CC(O)CC1CCN(C(=O)CCl)CC1 (stereo not given),-0.0339,-0.302,0.0532,-0.0764,-1.53 (active),0.294,-0.019,-0.0376,-0.0583,-0.771
Cc1cccc2nc(CCNC(=O)CCl)cn12.Cl,-0.459,-0.556,-0.224,-0.141,-2.08 (active),-0.0466,-0.344,-0.121,-0.369,0.0184
O=C(CCl)NC(Cn1ccccc1=O)c1ccccc1 (stereo not given),0.102,-0.332,-0.224,-0.094,-1.61 (active),0.233,-0.175,-0.0324,-0.0415,-0.972
O=C(CCl)N1CCC(C(O)c2ccc(F)cc2)CC1 (stereo not given),0.0694,-0.134,-0.0885,-0.0381,-1.31 (active),0.426,0.12,-0.257,0.278,0.191
O=C(CCl)Nc1ccccc1C(F)(F)F,-0.447,-0.668,0.155,-0.0779,-0.977,0.2,-0.341,-0.0659,-0.122,-0.0895
O=C(CCl)N1CCC(c2ccn[nH]2)C1 (stereo not given),-0.234,-0.648,-0.154,-0.294,-0.579,-0.0683,-0.213,-0.079,-0.555,-0.161
Cc1ccc(CC(CO)CNC(=O)CCl)cc1 (stereo not given),-0.264,-1.12 (active),-0.059,-0.169,-1.92 (active),-0.121,-0.474,-0.0682,-0.199,0.217
